Measured values from publication PMC7819943, “Rice protein-binding microarrays: a tool to detect cis-acting elements near promoter regions in rice”.
Over roughly 68,000 sequences, “fluorescence intensity (a.u.)” has its median near 9,100; the highest 2% begin near 16,000. The sample holds the highest values, similar sequences and a random draw of the others, so the mix is not that of the screen.

Biological target: OsWRKY34 (Oryza sativa, UniProt Q0JBA9 1-250)
Test: protein-binding microarray (RPBM); PBS, 2% BSA, 51.3 ng/ul salmon testes DNA, 50 uM zinc acetate, 200 nM TF, 25 C, 1 h; high values mean tight binding
Conditions: protein: recombinant; tags: N-terminal polyhistidine and DsRed monomer fusion (pET32a); label: CyDye5-dUTP incorporated in the synthesized complementary strand; 3' TTTTT single-stranded linker to array surface; dsDNA, one strand shown
Outline: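 Transcription factors were each fused at the N-terminus to a polyhistidine tag plus DsRed and expressed in E. coli BL21-CodonPlus before Ni–NTA purification. Binding to a double-stranded custom Agilent array was carried out with 200 nM protein at 25 °C for 1 h in PBS, 2% BSA, salmon testes DNA and 50 µM zinc acetate. The binding signal is per-feature fluorescence intensity, in arbitrary units, on an Axon 4000B scanner.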

OsWRKY34, sequence (Q0JBA9 entry or part of it): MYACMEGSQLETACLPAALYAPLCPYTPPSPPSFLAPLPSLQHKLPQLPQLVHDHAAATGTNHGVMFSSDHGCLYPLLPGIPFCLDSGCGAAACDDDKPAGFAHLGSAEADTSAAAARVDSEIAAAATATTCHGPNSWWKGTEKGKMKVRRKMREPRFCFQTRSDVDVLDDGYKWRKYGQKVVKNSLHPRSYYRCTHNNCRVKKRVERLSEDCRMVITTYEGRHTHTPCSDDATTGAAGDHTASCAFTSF

In order of falling binding signal:
1. GGTGGTTGGGTACTTGGGTTGGGTTTGGGTTTTTAGGTTTCGGAGTCACCTAGTGCAG  29100 fluorescence intensity (a.u.)
2. TAGAGTGGTTGGTTGGGTACTTGGGTTGGGTTGGGTGGTCCGGAGTCACCTAGTGCAG  24300 fluorescence intensity (a.u.)
3. TGTTGGGTTGGGTTGGGTTGGGTTGGGTCCGTCCGATGAACGGAGTCACCTAGTGCAG  24200 fluorescence intensity (a.u.)
4. TGATAGTGGTGGGGTGGTATTGGTCCTAGCTTTGTACTCCCGGAGTCACCTAGTGCAG  18700 fluorescence intensity (a.u.)
5. TTCCTTTTTTTACGTGGCAACAGTTAGGGGTGGGCATTCGCGGAGTCACCTAGTGCAG  18400 fluorescence intensity (a.u.)
6. GGTGTTAGCTTTAGGTTTTGGTGTTTGGTTGGGTAATTTTCGGAGTCACCTAGTGCAG  17300 fluorescence intensity (a.u.)
7. TGGTACTGCGTGCGGTGGGGTAGGAGTAGGAGGTTTCTTTCGGAGTCACCTAGTGCAG  16600 fluorescence intensity (a.u.)
8. GAAAACCTAGGGTTAGGTTTGGTGGGGTTGGCAGCTTTCGCGGAGTCACCTAGTGCAG  16400 fluorescence intensity (a.u.)
9. CAGTTAGGGGTGGGCATTCGGTCAGACCGAAAAATTCGGTCGGAGTCACCTAGTGCAG  15500 fluorescence intensity (a.u.)
10. GTTTCTTGGTCGTGGGGTCGAGGAGGTGGTGGGTGGTGGTCGGAGTCACCTAGTGCAG  14800 fluorescence intensity (a.u.)
11. AGGTGGGGAGCGGCGGACTCGCGGTTGGGTTTGTGTGGTTCGGAGTCACCTAGTGCAG  14200 fluorescence intensity (a.u.)
12. GGGTACAGGGGTGGGGACTTGGGTGTGTTGTGGTGGTTACCGGAGTCACCTAGTGCAG  12400 fluorescence intensity (a.u.)
13. CGATGAGGAGGAGGAGGGGCAACAGTGTTAGGGTGGATTTCGGAGTCACCTAGTGCAG  12100 fluorescence intensity (a.u.)
14. CTGGTTGGTAGGTACTTGCTTGATTAGATTGGGTTTGGTTCGGAGTCACCTAGTGCAG  11500 fluorescence intensity (a.u.)
15. GGTTTGTTTGTCAACCTCGGGGTGGTTGGGTACTTGGGTTCGGAGTCACCTAGTGCAG  11000 fluorescence intensity (a.u.)
16. TCTCTCTTTCTTTCTATTTTTCTTTTCAGTCAGGTTAGTACGGAGTCACCTAGTGCAG  11000 fluorescence intensity (a.u.)
17. GTCATACCACCTTACTTTTTACGTTTGAATCACCATTCTACGGAGTCACCTAGTGCAG  10900 fluorescence intensity (a.u.)
18. GTTTGCATGTTAAGCTTTAGGATTTGGTGGGTTATAATTTCGGAGTCACCTAGTGCAG  10800 fluorescence intensity (a.u.)
19. ATGGTGGGCTTGTATTGTCCTGCAGTCCTGCTTGTTTTACCGGAGTCACCTAGTGCAG  10700 fluorescence intensity (a.u.)
20. AGGCCATCATCACTTTAGTCTTATTTTCGTCACCATCATCCGGAGTCACCTAGTGCAG  10300 fluorescence intensity (a.u.)
21. CTACTTATCATCCATTTAAACATGCTACTAGTCATTCTTCCGGAGTCACCTAGTGCAG  10200 fluorescence intensity (a.u.)
22. GTGTTTGGTTGGGTAATTTTGCAGGTGTTGCTCGTCAATTCGGAGTCACCTAGTGCAG  10200 fluorescence intensity (a.u.)
23. TATTTACTTTATTTCCTCCATTTATGTCGTTTTAGTTTTGCGGAGTCACCTAGTGCAG  9590 fluorescence intensity (a.u.)
24. TTGTGTGTTCTTCCATCTGGCAATGGCATCTGCAGCAGCACGGAGTCACCTAGTGCAG  9530 fluorescence intensity (a.u.)
25. TTGTTTCCTATACTTCCTACCAAATGTTCTGATTTTACTGCGGAGTCACCTAGTGCAG  9520 fluorescence intensity (a.u.)
26. CCTCCTTTGTTCTTGCTCCTCTTTGCACGCAAAGAATCGGCGGAGTCACCTAGTGCAG  9110 fluorescence intensity (a.u.)
27. AAACAGGTCACTACTATCCTCCATATATATATATTTTAGACGGAGTCACCTAGTGCAG  9110 fluorescence intensity (a.u.)
28. ATGTTTGTTTGGTTGACTGCACTTGGTCCGACGGATGAAACGGAGTCACCTAGTGCAG  8720 fluorescence intensity (a.u.)
29. CTGCCACGTCACATTTGCCGCCCTCTGGGAGGGCGATTTTCGGAGTCACCTAGTGCAG  8580 fluorescence intensity (a.u.)
30. GGTGGGGTTGGCAGCTTTCGTGCTTGGTCAACCGGGCATGCGGAGTCACCTAGTGCAG  8520 fluorescence intensity (a.u.)
31. GTTATAGCGCATCTATCAATCGTACTAAATTTCATTGTCCCGGAGTCACCTAGTGCAG  8450 fluorescence intensity (a.u.)
32. AGGAGATGCGGTAGTTTTTTTGGTACTGCGTGCGGTGGGGCGGAGTCACCTAGTGCAG  8400 fluorescence intensity (a.u.)
33. CGTTGGATAATCTCTAGTACATGTATATACATTTGGCTCTCGGAGTCACCTAGTGCAG  8220 fluorescence intensity (a.u.)
34. TCCCAGCAAATGCAACGCTCGTACTCCTCGCATCAACAGCCGGAGTCACCTAGTGCAG  8210 fluorescence intensity (a.u.)
35. ACTAGTGAAGTGTTGCCCGTTGGGTTTGGTGGAGTTTGAACGGAGTCACCTAGTGCAG  8200 fluorescence intensity (a.u.)
36. ATTAACAGCCTAGCTAGCTAGTGATCAGTGTTGACCGTTGCGGAGTCACCTAGTGCAG  8200 fluorescence intensity (a.u.)
37. TTGTTGTTTTTCGGTACTGTTGATTGAATTAGTGTTATGTCGGAGTCACCTAGTGCAG  8120 fluorescence intensity (a.u.)
38. CATCGATCGCACTAGTGTCGCTCTCTGGAAGTAATAGCCTCGGAGTCACCTAGTGCAG  8110 fluorescence intensity (a.u.)
39. CTTCTTCTTCTTCTTCTTCTTGGTCCGGAGAGAGTAGAGACGGAGTCACCTAGTGCAG  8090 fluorescence intensity (a.u.)
40. ACCTGACTAGCAAGCAACAATCATGTAACTTTTCACCTTTCGGAGTCACCTAGTGCAG  8070 fluorescence intensity (a.u.)
41. TATTGGGTGCTTTTGTCCTCAGGTGTGGTATATAGGTACCCGGAGTCACCTAGTGCAG  8060 fluorescence intensity (a.u.)
42. AGAACTAGAAGACCACACGCTGTCTCACTTGTTGCAAAATCGGAGTCACCTAGTGCAG  8050 fluorescence intensity (a.u.)
